Source: PubChem BioAssay AID2216 (Broad Institute, 2009)
About 3,300 (1.1%) of roughly 300,000 compounds were called active. Roughly 6% stayed inconclusive and do not appear here. Only a selection was taken, and actives are over-represented in it overall. Values without a mark were called inactive.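 The calls were made as follows: active = more than half of the replicate wells show a fall in the fluorescence ratio signal beyond about 16% (limit read from the data, passing the limit was not always enough); inconclusive = exactly half of the replicate wells pass the set limit; inactive = fewer than half of replicates pass the limit.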

tested on: Ran GTPase (GTP-bound) - importin-beta complex; test: disruptors of Ran-importin-beta complex formation – biochemical, FRET, CFP-Ran, YFP-importin-beta, homogeneous, primary screen (AID 2216); conditions: cell-free CFP-Ran/YFP-importin-beta FRET ratio; active compounds read high; concentration not given here;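 also: 0% = DMSO wells and 100% = Ran loaded with GDP instead of GTP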

Compound	inhibition
CC(=O)C12CC(C)=C(C)CC1CC1C3CCC4=CC(=O)CCC4(C)C3CCC12C (centres undefined)	1.03%
O=C(Nc1ccccc1N1CCCC1)c1ccc(F)c(S(=O)(=O)N2CCOCC2)c1	1.55%
Fc1ccc(CNc2nc3ccccc3n3nnnc23)cc1	28.7% (active)
O=C(NCCc1c[nH]c2ccccc12)C(=O)NCC1CCCO1 (centres undefined)	0.222%
Cc1ccsc1C1C(C#N)=C(N)OC2=C1C(=O)CC(C)(C)C2 (centres undefined)	-0.947%
COc1ccc(/C=N/Nc2cc(N3CCOCC3)nc(C)n2)c(OC)c1	-3.31%
COc1ccc(NC(=O)CN(C)C(=O)c2cc(-c3ccc(C)o3)nc3ccccc23)cc1	3.47%
COc1ccccc1N1N=C(c2cccs2)CC1c1ccccc1 (centres undefined)	-0.43%
O=C(O)c1ccccc1CSc1nc2ccccc2s1	-3.5%
CCCc1nnc(NC(=O)c2cc(OC)cc(OC)c2)s1	162% (active)
O=C(CNC(=O)C12CC3CC(CC(C3)C1)C2)OCC(=O)N1CCCCC1	9.25%
Cc1cc(Cl)c2oc(C(=O)N(C)C(C)c3ccccn3)c(C)c2c1 (centres undefined)	1.52%
Oc1c(CN2CCN(c3ccc(F)cc3)CC2)cc(Cl)c2cccnc12	24.8% (active)
CCCCCCCNC(=O)C1(CC2CC(c3cccc(Br)c3)=NO2)CCN(C(=O)c2cc(OCC)c(OCC)c(OCC)c2)CC1 (centres undefined)	-1.08%
Cc1ccc2nc(N3CCN(C(=O)c4ccco4)CC3)sc2c1	-2.41%
CCN(CC)C(=O)CCC(=O)Nc1ccc(C(=O)OC)cc1	-3.39%
CCN1C(=O)[C@@H]2[C@@H](c3ccc(-c4ccccc4)cc3)N3CCCC[C@@]3(C(=O)OC)[C@@H]2C1=O	-2.21%
O=C1c2ccccc2C(=O)c2c1cccc2N1CCN(C/C=C/c2ccccc2)CC1	-1.77%
O=C(CSC(=S)N1CCCCC1)c1c(F)cccc1F	18.8% (active)
CCCN(CCC)C(=S)Nc1cc(C(=O)OC)ccc1C(=O)OC	41% (active)

Compound	inhibition
COc1ccc(CCC(=O)c2ccc(OC)cc2)cc1	0.925%
CC1CN(C(=S)Nc2ccc(Br)cc2Cl)CC(C)O1 (centres undefined)	-3.05%
NC(=O)c1c(NC(=O)c2ccccc2)sc2c1CCCC2	3.77%
CCOc1ccccc1C1C(C(=O)OC)=CN(C)C=C1C(=O)OC	118% (active)
CC12CCC(=O)N1C(C(=O)NCCN1C(=O)S/C(=C\c3ccccc3F)C1=O)CS2 (centres undefined)	6.01%
COc1cccc(COC(=O)C2CCN(S(=O)(=O)c3cccs3)CC2)c1OC	8.84%
Cc1cc(/C=N/Nc2ccc([N+](=O)[O-])cn2)c(C)n1-c1cccc(C(=O)O)c1	-1.11%
COc1ccc2cc(C(=O)C3CCCN(C(=O)c4sc(C)nc4C)C3)ccc2c1 (centres undefined)	0.445%
CC(=O)Nc1ccc(NC(=O)CS(=O)(=O)c2cn(CC(=O)N3CCCCC3)c3ccccc23)cc1	-0.901%
Cc1nc(Nc2ccccc2F)c2nnn(Cc3ccccc3Cl)c2n1	35.1% (active)
CCN(CC(=O)Nc1c(F)cccc1F)C(=O)CN1c2cccc3cccc(c23)S1(=O)=O	-0.907%
CCS(=O)(=O)Nc1cc(C(=O)OC)ccc1C(=O)OC	4.57%
CCOc1ccc2nc(N3CCCN(C(=O)Nc4ccccc4C)CC3)c(C#N)cc2c1	119% (active)
COc1cc(/C=N/O)ccc1OCc1ccc([N+](=O)[O-])cc1	-0.23%
CC(OC(=O)c1ccc(-n2cnnn2)cc1)C(=O)NCc1ccccc1 (centres undefined)	3.57%
C=CCNC(=S)N1CCc2[nH]c3ccccc3c2C1	3.44%
CCCCc1nc2cc(C(=O)N3CCCCC3CCO)ccc2o1 (centres undefined)	2.55%
Cc1cc(C)c(S(=O)(=O)n2cc(C(C)C(N)C(=O)O)c3ccccc32)c(C)c1 (centres undefined)	-3.39%
CCN1N=C(c2ccccc2)CCC1=O	2.2%
CC(=O)c1ccc(NC(=O)CSC(=S)N2CCCC2)cc1	-0.968%

Compound	inhibition
COCc1ccc(C(=O)N2CCc3c([nH]c4ccccc34)C2c2ccccn2)s1 (centres undefined)	0.202%
Cn1c(SCC(=O)c2ccccc2)ncc(C(=O)Nc2ccc(F)cc2)c1=O	0.558%
CC1Cc2cc(/C(O)=C3\C(=O)C(=O)N(CCN4CCOCC4)C3c3ccccc3F)ccc2O1 (centres undefined)	1.9%
COc1ccccc1N(C)S(=O)(=O)c1ccc(Cl)c(C(=O)Nc2ccncc2)c1	-1.81%
CCOC(=O)c1oc2c(CN3CCN(CCO)CC3)c(O)c(CC)cc2c(=O)c1-c1nc2ccccc2s1	16.5% (active)
Cc1cccc(Nc2nc(NCCO)nc(N3CCCC3)n2)c1	-0.666%
CC(C)N(C(=O)Cn1cc(S(=O)(=O)CC(=O)N2CCOCC2)c2ccccc21)C(C)C	2.93%
Cc1ccc2nc3c(cc(C(=O)NCCc4ccccc4)c(=N)n3CC3CCCO3)c(=O)n2c1 (centres undefined)	182% (active)
CCC1CCC/C1=N\NC(=O)c1ccc(Cl)cc1 (centres undefined)	-0.716%
CCCn1nc(NC(=O)C(C)C)c2cc3cc(OC)ccc3nc21	57.9% (active)
Cc1c(CC(=O)NCCCCCC(=O)O)c(=O)oc2cc3occ(-c4ccccc4)c3cc12	3.1%
Cc1ccc(-n2c(=O)c(C#N)cc3c(=O)n4ccccc4nc32)cc1C	28% (active)
Cc1cc(C)c(C#N)c(N2CCC(C(N)=O)CC2)n1	-1.05%
CC(C)(C)Oc1ccccc1Nc1nc(NCCO)nc(N2CCCC2)n1	-2.11%
CCc1noc(C)c1C(=O)NNC(=O)c1ccc(F)cc1	3.18%
CC(=O)c1cc(C#N)c(SCC(=O)C(C)(C)C)nc1C	-3.56%
CSc1nc(C)cc(SC(C(C)=O)C(=O)Nc2ccccc2)n1 (centres undefined)	-3.65%
COc1ccc(Cc2nnc(NC(=O)c3cc(OC)c(OC)c(OC)c3)s2)cc1OC	3.23%
N=c1oc2ccccc2cc1C(=O)NCc1ccccc1	2.48%
